# Source: PubChem BioAssay (National Center for Advancing Translational Sciences (NCATS))
# Hits are enriched below; roughly 7.4% of the tested compounds scored in any of these assays.
# NPC1 promoter act = activators of NPC1 promoter; Huh7 NPC1 promoter luciferase reporter, 24 h; Potency, µM (series often up to 9.22 µM), for the others: at the top dose activation, most hits filed as activators; 2.4% of 320,000 active; AID 485313; further: % of control where 0% means no effect; nearly all actives have a fitted effect of over 60% in size
#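 Cells: Huh7 expressing luciferase under the NPC1 promoter, 1500/well. Seeded 2 h, compound added, incubated 24 h at 37 °C. Luciferase reagent, 10 min ambient, then luminescence.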
# KinaseGlo FLuc = Kinase-Glo luciferase inhibition (counter-screen); Potency, µM (highest dose often 38.3 µM), inactives show at the top dose activity change, negative = inhibition, usual class: inhibitors; Q27757; 0.28% of 200,000 active; Kinase-Glo luciferase, ATP luminescence, 8 min; further: on the % scale 0 is the no-effect control and ±100 the full control effect; nearly all actives have a fitted effect of over 60% in size
#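 Compound is pinned into ATP-containing buffer (10 uM ATP, imidazole pH 7.2, 7 mM MgCl2). Kinase-Glo luciferase reagent is then added. Light output is recorded following an 8-min room-temperature incubation.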
# ELG1 genotoxic = induces genotoxicity in HEK293T cells with luciferase-tagged ELG1 | 1.3% of 330,000 active | AID 504466 | HEK293T ELG1-luciferase reporter, luminescence, 16 h | Potency, µM (highest dose often 46 µM), for inactives: at the highest dose activity change, positive = activation, most hits filed as activators; further: % of control where 0% means no effect; nearly all actives have a fitted effect of over 60% in size
#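 ELG1-luciferase HEK293T cells, 2,000/well; compound pinned in; 16 hr, 37 °C, 5% CO2; ONE-Glo, 30 min RT; luminescence on CCD imager.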
# SMN2 splice enh = increases expression of the SMN2 splice variant. HEK293 SMN2-luciferase splicing reporter, luminescence, 30-36 h. Potency, µM (titrated, usually from 46.1 µM), for inactives: at the highest dose activity change, positive = activation, actives largely listed as activators. 2.8% of 210,000 active; further: % of control where 0% means no effect; nearly all actives have a fitted effect of over 55% in size
#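 qHTS luciferase splicing reporter: luminescence rises when SMN2 exon 7 is included in transfected HEK293 cells. Compound exposure lasted 30-36 h at 37C, with 4.5 mM final sodium butyrate as control, followed by a ONE-Glo read.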
# Rab9 promoter act = activates the Rab9 promoter | Potency, µM (titrated, usually from 9.22 µM), for inactives: top-dose activation, negative = inhibition, most hits filed as activators | 2.8% of 320,000 active | Huh7 Rab9 promoter-luciferase reporter, luminescence, 24 h; further: % of control where 0% means no effect; nearly all actives have a fitted effect of over 60% in size
#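 Cell-based reporter: Huh7 stable for Rab9 promoter-driven luciferase, plated in reduced-serum medium with 10% FBS at 1500 cells/well, compound-treated 24 h at 37 °C, luminescence read after 10 min reagent.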
# FLuc modulator = inhibits or activates purified firefly luciferase, miR-21 counter-screen; P08659; 6.9% of 360,000 active; purified FLuc, Km substrates, luminescence inhibition; Potency, µM (doses to about 57.5 µM), inactives show at the top dose activity change, negative = inhibition, actives largely listed as inhibitors;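 further: plate controls were vehicle for no effect and reference inhibitor for full effect; nearly all actives have a fitted effect of over 55% in size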
# Target sequence (P08659 whole entry, looked up): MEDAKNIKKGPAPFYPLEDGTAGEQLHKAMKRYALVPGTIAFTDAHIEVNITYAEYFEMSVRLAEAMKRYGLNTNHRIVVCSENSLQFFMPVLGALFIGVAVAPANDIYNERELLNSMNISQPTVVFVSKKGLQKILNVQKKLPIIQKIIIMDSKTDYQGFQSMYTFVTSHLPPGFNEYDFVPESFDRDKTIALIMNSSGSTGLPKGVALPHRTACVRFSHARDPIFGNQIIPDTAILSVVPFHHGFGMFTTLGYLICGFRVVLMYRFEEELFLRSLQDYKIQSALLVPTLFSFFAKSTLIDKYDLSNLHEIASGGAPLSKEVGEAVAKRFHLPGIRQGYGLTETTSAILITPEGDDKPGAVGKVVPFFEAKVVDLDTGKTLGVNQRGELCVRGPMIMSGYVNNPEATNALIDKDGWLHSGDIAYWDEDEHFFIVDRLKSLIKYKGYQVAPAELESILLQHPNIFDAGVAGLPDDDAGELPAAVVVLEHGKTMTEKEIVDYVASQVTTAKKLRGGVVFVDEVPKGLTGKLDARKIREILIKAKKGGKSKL
#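 Purified P. pyralis luciferase (10nM final) with 10uM D-luciferin and 10uM ATP (Km levels) in 50mM Tris acetate pH 7.5, 10mM Mg acetate, 0.01% Tween-20, 0.05% BSA; qHTS 6-point titration, ~60 µM downward; luminescence read.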
# * = called active by the depositor; ? = inconclusive; . = no result given; [ ] = another dose, or the depositor's remark. The call rests on the fitted dose curve; in most records, active means well fitted curve in the direction sought with a large enough effect; inconclusive means small, poorly fitted or top-dose-only effect, or another doubt; inactive means no such curve, though single readings can be large; an effect the other way counts as inactive or inconclusive. Potency means the concentration at half of the fitted maximal effect.
SMILES,NPC1 promoter act,KinaseGlo FLuc,ELG1 genotoxic,SMN2 splice enh,Rab9 promoter act,FLuc modulator
N/C(=N\OC(=O)C1CCCCC1)c1cccnc1,7%,-4%,3%,-8%,6%,19µM*
Cc1ccc(Sc2ccc(N3CCCC(C(=O)Nc4ccc(F)cc4)C3)nn2)cc1 (configuration not stated),.,.,.,-2%,.,-16%
COc1ccc(Oc2nc3c(c(=O)n(C)c(=O)n3C)n2Cc2ccc(Cl)cc2Cl)cc1,.,.,.,.,.,5%
CCN1C(=O)c2ccccc2S(=O)c2ccc(C(=O)N3CCN(c4ccc(F)cc4)CC3)cc21 (configuration not stated),.,.,.,7%,.,-5%
CCOC(=O)/C(=C/c1ccc(N2CCC(c3ccccc3)=N2)cc1)C(C)=O,?,1%,21µM*,-70%,?,-6%
Cc1ccc(NC(=O)O/N=C/c2ccc(F)cc2)cc1,?,.,?,.,?,15µM*
O=C(Cn1nc(C(F)(F)F)c2c1CCCC2)Nc1ccc(Br)cc1,.,.,.,.,.,-10%
O=C(CSc1nc2ccccc2o1)Nc1ccccc1,3%,1%,21µM*,23%,-1%,?
CC1(C)[C@@H]2CC[C@@]1(CS(=O)(=O)Nc1ccccc1)C(=O)C2,.,-4%[7.66 µM],.,-3%[9.22 µM],.,.
Cc1ccc(-c2nn3c(=O)cc(CN4CCN(C(=O)Nc5cc(Cl)ccc5C)CC4)nc3s2)cc1,.,.,.,.,.,-7%
COc1ccccc1OCCCC(=O)Nc1nccs1,?,2%,?,.,2.2µM*,12µM*
CCCOc1cccc(C2c3c(oc4ccc(F)cc4c3=O)C(=O)N2Cc2ccc3c(c2)OCO3)c1 (configuration not stated),.,.,.,-1%,.,-1%
O=c1c2ccccc2nc(-c2ccc(Br)cc2)n1Cc1ccccc1,2%,-1%,-9%,-9%,0%,-1%
O=C(c1ccco1)N1N=C(c2cccs2)CC1c1ccc(F)cc1 (configuration not stated),7%,-2%,-1%,-9%,-3%,-3%
O=C(COc1ccc2ccccc2c1)Nc1nccs1,0.5µM*,-19%,?,.,0.35µM*,0.6µM*
Nc1nc(NC(=O)c2ccccc2)nn1-c1ccccc1,23%,0%,?,?,28%,?
CC(=O)O[C@@H]1CC2C(C)(C)C(=O)C=C[C@]2(C)C2CC[C@]3(C)C(=CC[C@H]3C3CO[C@@H](C(C)(C)O)[C@H](O)C3)[C@@]21C (some centres not stated),.,-1%,.,-7%,.,.
CCN(CC)C(=O)CCCSc1nnc(Nc2ccccc2F)s1,?,-8%,17%,.,1.8µM*,17µM*
O=C(/C=C/c1ccco1)Nc1ccccc1C(=O)Nc1cccc(C(=O)O)c1,2%,.,4%,.,1%,3µM*
COc1ccc(N2CCN(C(=O)CN3CCSc4ccccc43)CC2)cc1,.,.,.,.,.,1%
N[C@H](C(=O)O)[C@H]1C[C@H]1C(=O)O,.,.,.,-13%,.,.
COc1ccc(C(C(=O)Nc2ccc(C(C)C)cc2)N(C)C(=O)Cc2cccs2)cc1 (configuration not stated),.,.,.,5%,.,1%
CCn1cc(C(=O)OCC(=O)Nc2cccc(C(C)=O)c2)c(=O)c2ccc(C)nc21,.,.,.,5%,.,-4%
Cc1cc(C)n2nc(N)c(N=Nc3ccccc3)c2n1,6%,.,6%,.,25%,15µM*
O=C(/C=C/c1ccco1)Nc1sc2c(c1C(=O)O)CCC2,3.5µM*,-10%,2%,28µM*,?,13µM*
SMILES,NPC1 promoter act,KinaseGlo FLuc,ELG1 genotoxic,SMN2 splice enh,Rab9 promoter act,FLuc modulator
COC(=O)c1cc2sc(C)cc2n1CC(=O)Nc1cccc(SC)c1,.,.,.,-7%,.,-7%
O=C(OCc1nc2ccccc2s1)c1ccco1,10%,-8%,?,20%,-2%,6.7µM*
O=C(c1coc2ccc(O)cc12)C1CC1,-3%,-1%,0%,-5%,4%,-19%
O=c1[nH]c(CSc2ccccn2)nc2c1cnn2-c1ccccc1,17%,-4%,2%,-4%,16%,?
CCOc1ccc(S(=O)(=O)NCCC(=O)Nc2cccc(C(=O)OC)c2)cc1,10%,.,14%,.,3.2µM*,-9%
Nc1c(Cl)ncnc1N/N=C/c1ccccn1,0%,-17%,4.1µM*,-81%,1%,?
Cc1nn(-c2ccccc2Cl)c(Cl)c1/C=N/Nc1nc2ccccc2s1,-20%,-8%,23%,-90%,-31%,0.17µM*
CCCC(=O)Nc1ccc2c(c1)nc1n2CCOC1,4%,11%,6%,-19%,4%,-2%
C=CCNc1nc(-c2ccc(O)c(C(N)=O)c2)cs1,2%,-3%,?,3%,4%,?
CCOc1ccc(CNC(=O)Cn2ncc3c(=O)oc4ccc(C)cc4c32)cc1,.,.,.,-5%,.,-6%
O=C(O)COn1c(-c2ccccc2)nc2ccc([N+](=O)[O-])cc21,26%,-4%,18%,29%,?,15µM*
CCOC(=O)c1sc(=NC(=O)c2ccccc2Br)n(C)c1C,?,.,?,.,?,2.1µM*
CN(CCc1ccccn1)c1ccc2c(c1)C(=O)c1ccccc1-2,.,-2%[7.66 µM],.,15%[9.22 µM],.,.
Cc1csc(NC(=O)c2cc3c(s2)CCCC3)n1,0.56µM*,.,?,.,?,0.27µM*
O=C(Nc1nnc(C(F)(F)F)s1)c1cccnc1,?,-3%,12%,11µM*,4.5µM*,12µM*
CN(C)c1ccc(NC(=O)c2ccc3nc[nH]c3c2)cc1,?,.,?,.,?,13µM*
O=C(O)c1cc(Br)ccc1NN=C1CCCCC1,0%,1%,4%,-10%,-1%,?
COC(=O)c1ccc(N=NNc2ccc(C(=O)OC)cc2)cc1,?,-5%,18µM*,?,?,?
Cc1ccc(C(=O)CSc2cc(C)nc(SCC(=O)c3ccccc3)n2)cc1,-2%,-6%,-22%,.,-1%,3%
Cc1c(Cl)cccc1NC(=O)C(=O)NCC(c1cccnc1)N1CCN(c2ccccc2)CC1 (configuration not stated),.,.,.,.,.,-5%
CCN(CC)c1ccc(NC(=O)c2ccc(Br)o2)c(C)c1,15%,1%,18%,12%,0%,-21%
Nc1c(O)ccc2c1C(=O)c1ccccc1C2=O,14%,-10%,10%,29%,2%,17µM*
